Data: PubChem BioAssay AID1159580 (chemical genetic matrix, 2015)
Values joined by “and” are separate entries in the source; they are usually repeats but may differ in a detail not shown here. Identical values can stand only once. Among all 5,500 compounds or so, about 2,000 (36%) were called active. Inconclusive results (about 18%) are left out. Rule as the data show it: active = normalized growth mostly below about 0.91 (no sharp cut-off); inconclusive = no clear call, values can overlap the other calls; inactive = mostly above about 0.92. This is one part of the list.

Test: chemical genetic growth profiling, strain panel (AID 1159580);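 also: tested at 20 µM; growth read once vehicle control cultures reached saturation at 30 °C; 1 = growth at the plate median or of vehicle wells; lower values mean less growth of the strain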
Details: S. cerevisiae deletion strains, growth OD

Measured: normalized growth

COc1cccc2c1cc([N+](=O)[O-])c1c(C(=O)O)cc3c(c12)OCO3
inactive: locus YAL021C, strain ccr4, active compounds read low 1.01 | locus YAL026C, strain drs2, active compounds read low 1.02 | locus YAL030W, strain snc1, active compounds read low 1.02 | locus YBL061C, strain skt5, active compounds read low 1.02 | locus YBR009C, strain hhf1, active compounds read low 1.03 | locus YBR021W, strain FUR4, active compounds read low 0.991 | locus YBR023C, strain chs3, active compounds read low 1.02 | locus YBR171W, strain sec66, active compounds read low 1.05 | locus YBR229C, strain ROT2, active compounds read low 1.01 | locus YBR231C, strain swc5, active compounds read low 1.03 | locus YBR279W, strain paf1, active compounds read low 1.02 | locus YCL011C, strain gbp2, active compounds read low 1.03 | locus YCL016C, strain dcc1, active compounds read low 1.02 | locus YCL029C, strain bik1, active compounds read low 1.02 | locus YCL061C, strain MRC1, active compounds read low 1.02 | locus YCL069W, strain vba3, active compounds read low 1.02 | locus YCR088W, strain abp1, active compounds read low 1.02 | locus YDL005C, strain med2, active compounds read low 1.04 | locus YDL035C, strain GPR1, active compounds read low 1.01 | locus YDL040C, strain nat1, active compounds read low 1 | locus YDL074C, strain BRE1, active compounds read low 1.04 | locus YDL101C, strain DUN1, active compounds read low 1.03 | locus YDL134C, strain PPH21, active compounds read low 1.01 | locus YDL185W, strain tfp1, active compounds read low 1 | locus YDL192W, strain arf1, active compounds read low 1.04 | locus YDR001C, strain nth1, active compounds read low 1.02 | locus YDR069C, strain doa4, active compounds read low 1.02 | locus YDR101C, strain arx1, active compounds read low 1.03 | locus YDR137W, strain rgp1, active compounds read low 1.03 | locus YDR150W, strain NUM1, active compounds read low 1.02 | locus YDR159W, strain sac3, active compounds read low 1.04 | locus YDR162C, strain NBP2, active compounds read low 1.03 | locus YDR195W, strain ref2 1 | locus YDR297W, strain sur2, active compounds read low 1.03 | locus YDR318W, strain mcm21, active compounds read low 1.02 | locus YDR334W, strain swr1, active compounds read low 1.02 | locus YDR335W, strain msn5, active compounds read low 1.02 | locus YDR388W, active compounds read low 1.02 | locus YDR392W, strain spt3, active compounds read low 0.971 | locus YDR502C, strain sam2, active compounds read low 1.01 | locus YEL003W, strain gim4, active compounds read low 1.03 | locus YEL037C, strain rad23, active compounds read low 1.02 | locus YEL061C, strain CIN8 (second series), active compounds read low 1.02 | locus YEL061C, strain CIN8, active compounds read low 1.01 | locus YER015W, strain faa2, active compounds read low 1.02 | locus YER016W, strain bim1, active compounds read low 1.02 | locus YER110C, active compounds read low 1.01 | locus YER111C, strain swi4, active compounds read low 1.03 | locus YER155C, strain BEM2 (second series), active compounds read low 1.03 | locus YER155C, strain BEM2, active compounds read low 1.01 | locus YER167W, strain BCK2, active compounds read low 0.999 | locus YFR010W, strain ubp6, active compounds read low 1.02 | locus YGL078C, strain dbp3, active compounds read low 0.997 | locus YGL086W, strain mad1, active compounds read low 1.03 | locus YGL167C, strain pmr1, active compounds read low 1.04 | locus YGL173C, strain kem1, active compounds read low 1.04 | locus YGL227W, strain vid30, active compounds read low 1.02 | locus YGL240W, strain doc1, active compounds read low 1.03 | locus YGL248W, strain PDE1, active compounds read low 1.01 | locus YGL253W, strain hxk2, active compounds read low 1.01 | locus YGR135W, strain pre9, active compounds read low 0.994 | locus YGR229C, strain SMI1, active compounds read low 1.02 | locus YGR252W, strain gcn5, active compounds read low 0.906 | locus YHR013C, strain ard1, active compounds read low 1.02 | locus YHR027C, strain rpn1, active compounds read low 1.02 | locus YHR030C, strain SLT2, active compounds read low 1.01 and 0.92 | locus YHR079C, strain IRE1 (second series), active compounds read low 1.01 | locus YHR079C, strain IRE1, active compounds read low 0.914 | locus YHR094C, strain hxt1, active compounds read low 1.02 | locus YHR129C, strain ARP1, active compounds read low 1.01 | locus YHR142W, strain chs7, active compounds read low 1.01 | locus YHR200W, strain rpn10, active compounds read low 1.02 | locus YIL066C, strain RNR3, active compounds read low 1.02 | locus YIL073C, strain SPO22, active compounds read low 1.03 | locus YIL125W, strain kgd1, active compounds read low 0.995 | locus YIR030C, strain dcg1, active compounds read low 1.02 | locus YJL092W, strain hpr5, active compounds read low 1.02 | locus YJL095W, strain BCK1 (second series), active compounds read low 1.01 | locus YJL095W, strain BCK1, active compounds read low 1.04 and 0.987 | locus YJL115W, strain asf1, active compounds read low 1.02 | locus YJL129C, strain trk1, active compounds read low 1.03 | locus YJL134W, strain LCB3, active compounds read low 1.02 | locus YJL154C, strain vps35, active compounds read low 1.02 | locus YJL164C, strain tpk1, active compounds read low 0.991 | locus YJL166W, strain qcr8, active compounds read low 1.02 | locus YJL168C, strain set2, active compounds read low 1.01 | locus YJL187C, strain SWE1 (second series), active compounds read low 1.03 | locus YJL187C, strain SWE1, active compounds read low 1.02 | locus YJR043C, strain POL32, active compounds read low 1.01
